From ChEMBL document CHEMBL3988442, “University of Dundee, Small-Polar-MMV Screening Library” (2021)
About 13,000 (27%) of roughly 48,000 compounds showed an effect of 50% or more. Some of the results follow.

system: Wolbachia pipientis; assay: Anti-Wolbachia Cell-Based Screen; type: functional; parameters: scale not given: in the data most compounds retested in dose-response had high values; conditions: 5 µM

SMILES | Percent Effect
COCC(O)CN1CCC(=O)N(Cc2ccccc2)Cc2ccccc21 (stereo not given) | 97.49%
CC(C)(C)C(=O)N1C[C@@H]2COC[C@]2(c2nnc(C3CC3)o2)C1 | 1.473%
CCN1Cc2cc(OC)ccc2N(CC(C)(C)O)CCC1=O | 102.5%
O=C(NCCN1CCCC(CO)C1)c1ccc2sccc2c1 (stereo not given) | 0.9044%
Cc1nc(-c2nnc[nH]2)sc1C(=O)N(Cc1cccnc1)C1CC1 | 1.946%
CCOCC(=O)NC(C#N)c1cnn(-c2ccccc2)c1 (stereo not given) | 0.4784%
COCc1nc(NC(C)Cc2cc(C)n[nH]2)c2cnn(C)c2n1 (stereo not given) | 4.118%
CNC(=O)c1cc2c(nc1N(C)C)CCN(S(=O)(=O)N(C)C)CC2.O=C(O)C(F)(F)F | -4.998%
Cc1[nH]nc(CCC(=O)N2CCc3c(nc[nH]c3=O)C2)c1C | 104.7%
Cc1cccnc1CN1CCN(C(=O)c2cc(Cl)c[nH]c2=O)CC1 | -31.74%
COc1c(CNCc2ccccc2Cn2cncn2)c(C)nn1C | -0.9882%
c1cnnc(N2CCCC(NCc3nc(-c4ccsc4)no3)C2)c1 (stereo not given) | -5.717%
Cc1nc(C)n(CC2CN(CCC(=O)N3CCCCC3)CCO2)n1 (stereo not given) | 110.4%
Cc1cc2c(=O)n(CCSc3ncn[nH]3)cnc2s1 | 95.33%
Cc1cc(CN(C)C(=O)Nc2cnc3c(c2)c(C)nn3C)no1 | 2.843%
CC(=O)Nc1sc2c(c1C(=O)O)CCc1ccccc1-2 | 112.1%
CCc1ocnc1C(=O)N1CCOC(c2nc(C(C)C)n[nH]2)C1 (stereo not given) | 114.1%
CC(C)(C)c1noc(CCC(=O)N2CCNC(=O)C2)n1 | -18.81%
CCC(CNC(=O)OC)(OC)c1ccccc1 (stereo not given) | 1.829%
O=C(Nc1ccc(N2CCCCC2)nc1)N1CCc2sccc2C1 | 2.777%
CCn1cc(CN2CCCN(C(=O)CCCn3cncn3)CC2)cn1 | 2.568%
O=S(=O)(CCCn1cncn1)Cc1ccc(F)cc1Cl | 8.322%
Cc1nc(C)n(CC2CCCN(CCOc3ccccc3C#N)C2)n1 (stereo not given) | 99.48%
Cc1nc(C2CCCN(C(=O)c3ccc(OCC4CC4)nc3)C2)no1 (stereo not given) | 97.67%

SMILES | Percent Effect
Cc1cc2cc(C(=O)N[C@@H]3CC[C@@H](N4CCOCC4)[C@@H]3O)ccc2o1 | -19.97%
CCC1CN(C(=O)c2ccccc2N(C)C)CCN1C(C)C (stereo not given) | -1.815%
CC1CN=C(N2CCN(C(=O)Nc3nc(-c4ccccc4)ns3)CC2)S1 (stereo not given) | -2.569%
O=C(O)C1c2nc[nH]c2CCN1Cc1ccc(-c2ccccc2)s1 (stereo not given) | -13.4%
CCN1CC(C(=O)NCc2cccnc2-n2cccn2)CC1=O (stereo not given) | 124.7%
CC(=O)c1ccc(C(=O)NCc2ccnc(N(C)C)n2)cc1 | -2.815%
Cc1ccccc1CN(C)C(=O)CCc1nc(-c2nnc[nH]2)no1 | 4.436%
CN1CCC2(CC1)CN(Cc1ccc(C3CCCCO3)o1)CCCN2C (stereo not given) | 6.017%
CNC(=O)N1CC[C@@H]2CN(Cc3cccc(OC)c3)S(=O)(=O)[C@@H]2CC1 | 89.38%
Cn1cccc1C(=O)N1CCCn2nc(CCC(=O)NC3CC3)cc2C1 | 139.6%
CC1c2ncc(CN3CCN(C)CC3)n2CCN1Cc1ccsc1.O=C(O)C(F)(F)F.O=C(O)C(F)(F)F.O=C(O)C(F)(F)F (stereo not given) | 104.7%
CC(C)(NC(=O)Nc1cnn(CC2CCCO2)c1)c1nccs1 (stereo not given) | -5.14%
C[C@@H]1CN(C(=O)c2nc3sccn3c2-c2ncc[nH]2)C[C@H](C)O1 | 88.09%
Cc1ncc(CN(C)C(=O)c2ccc(N3CCOCC3)c(F)c2)s1 | 3.379%
CN(Cc1ccncc1)C(=O)NCc1cn(-c2ccccc2)nn1 | -7.371%
COCCc1noc(CNCC2CCCN2c2cccnn2)n1 (stereo not given) | 10.85%
Cc1ccc(N2C(=O)N[C@@H]3CCN(C(=O)C4CCCC4)[C@@H]3C2=O)cc1 | -4.286%
O=S(=O)(Cc1cccc2cccnc12)NC(CO)c1ccco1 (stereo not given) | -8.128%
c1cc(CNc2ncc(-c3cnccn3)c([C@@H]3CCCO3)n2)ccn1 | 102%
CCC(CC)C(=O)NS(=O)(=O)c1ccc(C#N)cc1C(F)(F)F | 103.7%
Cc1cccnc1N1CCN(C(=O)C(C)n2ccnc2C(C)C)CC1 (stereo not given) | -23.9%
Cc1ccc(-n2c(C)nnc2SCC(O)COCc2ccco2)cc1 (stereo not given) | -12.77%
O=C(c1cccnc1)N1CCC2(CNS(=O)(=O)c3cnccc3O2)C1 (stereo not given) | 123.8%
CCOC1CC2(CCN(C(=O)COC)CC2)c2cc(F)ccc21 (stereo not given) | -4.976%

SMILES | Percent Effect
Cc1ccsc1CN1C[C@@H]2COC[C@]2(COCC(=O)N(C)C)C1.O=C(O)C(F)(F)F | 107.4%
Cc1[nH]ncc1C(=O)N1CCCC(c2cc(C(F)(F)F)[nH]n2)C1 (stereo not given) | -5.603%
CCN1CC(C(=O)N2CC(Oc3ccccc3Cl)C2)CC1=O (stereo not given) | -26.5%
CCc1csc(CCNC(=O)CC2CCN(C(C)C)CC2)n1 | 8.427%
CCc1cc(NCCc2ccc(O)cc2)n2nccc2n1 | 12.11%
O=C1NCCCCC1SCc1coc(-c2ccc(F)cc2)n1 (stereo not given) | -0.7587%
Cl.O=C(C1CCC1)N1C[C@@H](c2ccsc2)[C@@H]2CN(C3CCCC3)CC[C@@H]21 | 127.5%
c1ccc(-c2noc([C@@H]3Cc4nc[nH]c4CN3)n2)cc1 | -8.482%
COc1cc(F)ccc1C(C(=O)O)N(C)CCN1CCCC1 (stereo not given) | -2.761%
CS(=O)(=O)N1CCOC2(CCN(c3nccs3)CC2)c2ccccc21 | -2.369%
Cc1nccn1-c1cc(CNC(=O)CCNC(=O)OC(C)(C)C)ccn1 | -3.866%
CCc1ccc2nc(C)cc(C(=O)N[C@@H]3CCCNC3)c2c1 | -27.02%
Cn1nc2c(cc1=O)CN(CC(=O)Nc1ccc(Cl)cn1)CC2 | -5.01%
CN(C)c1ccc(C(=O)N(Cc2ccncc2)CC2CCCO2)nn1 (stereo not given) | -20.14%
CC(CC(=O)N1CCN(c2cnccn2)CC1)c1ccc(F)cc1 (stereo not given) | 3.505%
COc1ccc(-c2n[nH]cc2CN(C)CCCN2CCOCC2)c(F)c1 | 4.429%
Cc1cc(Cc2ccccc2C)cc(C2CCCNC2)n1 (stereo not given) | 111.5%
O=C(Nc1ccncc1)NC1CCN(c2ccccc2Cl)C1=O (stereo not given) | 1.637%
Cc1cc(C(=O)NCc2ccc(N3CCCC(C(N)=O)C3)cc2)[nH]n1 (stereo not given) | -1.321%
CCOc1ncccc1Cn1cc(-c2nccn2C)nn1 | -13.21%
COc1ccc(CNC(=O)c2ccc(Br)cn2)cc1 | -6.814%
O=c1[nH]nc2c(S(=O)(=O)N3CCOCC3)cccn12 | 153.4%
